POLI inh: inhibitors of human DNA polymerase iota; Q9UNA4; 390,000 compounds, 1% hits; Potency, µM (series often up to 115 µM), without a hit: at the top dose activity, negative = inhibition, usual class: inhibitors; Pol iota fluorescent replication assay, 10 min
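Fluorescent replication assay read twice, at 0 min and 10 min after adding 50 nM (final) substrate. Enzyme (10 nM) and compounds were first incubated 15 min at room temperature; enzyme-free buffer wells were negative controls.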
WRN inhibitor: WRN helicase (human) inhibition. Q14191. WRN helicase unwinding, fluorescent forked duplex, kinetic. Potency, µM (series often up to 114 µM), for the others: at the highest dose activity change, negative = inhibition, most hits filed as inhibitors. 360,000 compounds, 0.46% hits. AID 651768; also: % is scaled to controls: 0 for no effect and ±100 for the full control effect; nearly all actives have a fitted effect of over 55% in size
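Kinetic fluorescence helicase assay: unwinding of a quenched forked DNA duplex (100 nM final) with 2 mM ATP final raises red fluorescence (525/598 nm). Compounds sat 15 min at room temperature with 20 nM WRN beforehand.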
POLB inh: DNA polymerase beta (human) inhibition | P06746 | Pol beta primer extension/strand displacement, fluorescence kinetic | Potency, µM (top dose mostly 114 µM), without a hit: top-dose activity change, negative = inhibition, hits mostly inhibitors | 340,000 compounds, 1.3% hits | AID 485314; also: % is scaled to controls: 0 for no effect and ±100 for the full control effect
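Curves were derived by four-parameter Hill fits of normalized qHTS data. The kinetic fluorescent primer-extension read was taken at 0 and 10 min after 50 nM substrate, following a 15 min room-temperature preincubation of 10 nM enzyme with compounds.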
POLH inh: DNA polymerase eta (human) inhibition | Q9Y253 | recombinant Pol eta, fluorescent DNA replication assay | Potency, µM (highest dose often 114 µM), without a hit: top-dose activity change, negative = inhibition, most hits filed as inhibitors | 390,000 compounds, 1.2% hits; also: % is scaled to controls: 0 for no effect and ±100 for the full control effect
Target sequence (Q9Y253 whole entry, looked up): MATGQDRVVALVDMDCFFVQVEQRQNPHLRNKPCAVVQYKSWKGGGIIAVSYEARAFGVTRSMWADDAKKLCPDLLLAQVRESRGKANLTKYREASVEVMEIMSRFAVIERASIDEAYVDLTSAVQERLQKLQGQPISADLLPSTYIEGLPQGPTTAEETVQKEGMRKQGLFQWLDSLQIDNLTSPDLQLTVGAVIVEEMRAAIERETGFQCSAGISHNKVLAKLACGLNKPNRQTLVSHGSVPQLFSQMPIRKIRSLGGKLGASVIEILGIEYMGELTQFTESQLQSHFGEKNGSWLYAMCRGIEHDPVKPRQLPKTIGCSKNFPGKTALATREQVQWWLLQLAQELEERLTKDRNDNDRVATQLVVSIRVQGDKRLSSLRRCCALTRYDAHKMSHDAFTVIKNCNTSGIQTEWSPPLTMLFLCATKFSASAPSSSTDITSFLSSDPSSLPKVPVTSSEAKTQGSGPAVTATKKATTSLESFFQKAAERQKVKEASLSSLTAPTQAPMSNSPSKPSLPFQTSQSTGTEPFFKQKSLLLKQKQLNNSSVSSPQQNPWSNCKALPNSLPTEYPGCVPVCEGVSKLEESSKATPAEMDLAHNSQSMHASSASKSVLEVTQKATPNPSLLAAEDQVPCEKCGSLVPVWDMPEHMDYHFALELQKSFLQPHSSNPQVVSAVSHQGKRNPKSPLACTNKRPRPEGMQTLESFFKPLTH
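Fluorescent replication assay: 50 nM final substrate added after a 15 min room-temperature compound preincubation with 10 nM enzyme. Signal taken at 0 min and again at 10 min.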
FEN1 inh: blocks human flap endonuclease 1; AID 588795; Potency, µM (highest dose often 114 µM), for inactives: at the top dose activity change, negative = inhibition, actives largely listed as inhibitors; 390,000 compounds, 0.35% hits; Recombinant FEN1 flap cleavage, fluorescence, 15 min; P39748; also: % is scaled to controls: 0 for no effect and ±100 for the full control effect; nearly all actives have a fitted effect of over 65% in size
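Compounds are tested as a concentration series against 10 nM FEN1; after a 15 min room-temperature preincubation, 50 nM substrate starts cleavage, with plate reads at 0 and 15 min. Normalized responses are fitted by a Hill equation.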
Pol kappa inh: inhibitors of human DNA polymerase kappa; purified Pol kappa, fluorescent DNA synthesis assay, 10 min; Q9UBT6; 400,000 compounds, 0.53% hits; Potency, µM (highest dose often 107 µM), without a hit: at the top dose activity, negative = inhibition, most hits filed as inhibitors; also: % is scaled to controls: 0 for no effect and ±100 for the full control effect
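Kinetic fluorescence screen: compound preincubated 15 min RT with 10 nM enzyme; 50 nM substrate (final) initiates; reads at 0/10 min.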
An asterisk follows results filed as active; ? = inconclusive; / = no result shown; [ ] = another dose, or the depositor's remark. Hits are enriched below; roughly 2.4% of the tested compounds scored in any of these assays. Calls follow the shape of the dose curve; as a rule, active = well fitted curve in the direction sought with a large enough effect; inconclusive = small, poorly fitted or top-dose-only effect, or another doubt; inactive = no such curve, though single readings can be large; an effect the other way counts as inactive or inconclusive. Potency is read from the fitted curve at half-maximal effect.

SMILES | POLI inh | WRN inhibitor | POLB inh | POLH inh | FEN1 inh | Pol kappa inh
CCOC(=O)c1c(NC(=O)CSc2nnc(C)s2)sc2c1CCN(C)C2 | 11µM* | ? | 2% | ? | -11% | -27%
Cc1ccc2c(c1)nc(SCC(O)c1ccc(Br)cc1)n2C (configuration not stated) | 3% | / | 31% | -17% | -7% | -14%
COc1cc(/C=N/NC(=O)c2sc(N)c(C#N)c2C)cc(Br)c1O | ? | -44% | -14% | ? | -3% | -24%
CCS(=O)(=O)N1CCN(Cc2ccccc2OC)CC1 | 8% | -6%[57.1 µM] | -4% | -2% | 0% | -14%
CC(C)C[C@H](NC(=O)[C@H](CCCCN)NC(=O)CNC(=O)[C@H](CC(C)C)NC(=O)[C@@H](NC(=O)[C@@H]1CSSC[C@H](N)C(=O)N[C@@H](CO)C(=O)N[C@@H](CC(N)=O)C(=O)N[C@@H](CC(C)C)C(=O)N[C@@H](CO)C(=O)N[C@@H]([C@@H](C)O)C(=O)N1)C(C)C)C(=O)N[C@@H](CO)C(=O)N[C@@H](CCC(N)=O)C(=O)N[C@@H](CCC(=O)O)C(=O)N[C@@H](CC(C)C)C(=O)N[C@@H](Cc1cnc[nH]1)C(=O)N[C@@H](CCCCN)C(=O)N[C@@H](CC(C)C)C(=O)N[C@@H](CCC(N)=O)C(=O)N[C@H](C(=O)N[C@@H](Cc1ccc(O)cc1)C(=O)N1CCC[C@H]1C(=O)N[C@@H](CCCNC(=N)N)C(=O)N[C@H](C(=O)N[C@@H](CC(N)=O)C(=O)N[C@H](C(=O)NCC(=O)N[C@@H](CO)C(=O)NCC(=O)N[C@H](C(=O)N1CCC[C@H]1C(N)=O)[C@@H](C)O)[C@@H](C)O)[C@@H](C)O)[C@@H](C)O | / | / | / | / | / | 5%[60.1 µM]
COC(=O)CCC/C=C1/SCC(NC(=O)c2ccccc2)C1O (configuration not stated) | ? | -33% | -9% | ? | 2% | ?
COC(=O)c1cc(C(=O)c2cc(F)ccc2O)cn2c(=O)c3c(C)c(C)sc3nc12 | ? | -16% | 32µM* | -15% | -16% | -21%
Cc1ccc(CCNc2nc3c(S(=O)(=O)c4ccccc4)nnn3c3ccsc23)cc1 | 8% | / | 1% | 2% | 89µM* | -25%
O=C1CCCc2oc3ccc(NS(=O)(=O)c4cccc5cccnc45)cc3c21 | ? | -7%[11.6 µM] | -18% | 89µM* | -7% | -16%
CC(=O)c1cccc(NC(=O)COc2cc3oc(=O)c(CC(C)O)c(C)c3cc2Cl)c1 (configuration not stated) | 56µM* | -31%[57.1 µM] | ? | ? | -25% | -39%
O=C(O)CCC(=O)Nc1ccc(Cc2ccc(NC(=O)CCC(=O)O)c(O)c2)cc1O | ? | -9%[57.1 µM] | 0% | 16µM* | -2% | -41%
COc1ccc(-n2nnnc2SCC(=O)NC2CC2)cc1 | 4% | -2% | / | 89µM* | 35% | 4%
CC(C)COc1ccc(C(=O)N2CCCCC2CCN2CCOCC2)cc1 (configuration not stated) | 8% | / | 19% | -17% | -5% | 1%
C=C1C=C(C)n2ncc(C(=O)Nc3ccccc3C(=O)OC)c2N1 | 9% | / | / | / | 1% | -20%
Cc1cc(C(=O)COC(=O)Cc2ccc(Cl)cc2)c(C)n1C | 35µM* | -23% | / | ? | -4% | ?
COc1ccc(S(=O)(=O)c2c(N)n(Cc3ccco3)c3nc4ccccc4nc23)cc1 | 7.9µM* | 35µM* | ? | 7.9µM* | ? | 25µM*
CC(C)(C)c1ccc(C(=O)C[n+]2ccc(Cl)c3ccc(Cl)cc32)cc1 | 7% | / | / | / | 9% | -3%
Cc1ccccc1OCC(=O)OCc1cc(=O)n2nc(C3CCCCC3)sc2n1 | 7% | / | -22% | -17% | -4% | -22%
COc1ccc(O)c(/C=N/NC(=O)c2ccc(CSc3nc(C)cc(C)n3)cc2)c1 | ? | ? | 25µM* | ? | -11% | ?
Cc1ccc(N=Nc2c(=O)[nH]n3c(=O)cc(C)[nH]c23)cc1 | ? | -15% | 0.89µM* | -1% | -20% | -24%
CN(C)c1ccc(NC(=O)C2(c3cccs3)CCOCC2)cc1 | 3% | / | -11% | -14% | 16% | -8%[60.1 µM]
CCOC(=O)c1ccc(NC(=O)CC2C(=O)N(c3cccc(OC)c3)C(=O)N2Cc2cccnc2)cc1 (configuration not stated) | 20% | / | 20% | -21% | -6% | 0%
CN(C)C(=O)CCSC(SCCC(=O)O)c1cccc(/C=C/c2ccc3ccc(Cl)cc3n2)c1 (configuration not stated) | / | / | / | / | / | 2%[19.4 µM]
COC(=O)CCC/C=C1/SCC(NC(=O)c2ccccc2)C1=O (configuration not stated) | 45µM* | -24% | 2% | ? | -8% | -14%
CCN(CC)CCn1c2ccccc2c2cnc(N=CN(C)C)c(C#N)c21 | ? | -8% | 20µM* | ? | 35µM* | -33%
SMILES | POLI inh | WRN inhibitor | POLB inh | POLH inh | FEN1 inh | Pol kappa inh
COc1ccc(Cl)cc1NC(=O)c1c(NCc2cccs2)sc2c1CCCC2 | -8% | / | ? | 50µM* | 11% | -9%[60.1 µM]
CCOc1cc(CNc2ccc(O)cc2)cc(Cl)c1OCc1ccccc1 | 25µM* | / | -29% | -12% | -23% | -25%
COc1cc(/C=C(\C#N)C(=O)Nc2cccc(C(=O)O)c2)ccc1OCc1ccc(F)cc1 | ? | 0%[11.6 µM] | 45µM* | 50µM* | ? | -11%
O=C(Nc1cccc([N+](=O)[O-])c1)c1cccc(C(=O)Nc2cccc([N+](=O)[O-])c2)c1 | -14% | 3% | 1.1µM* | 2% | -20% | -9%
CCCCn1c(NC(=O)CC)c(C#N)c2nc3ccccc3nc21 | 22% | -13% | 2% | -17% | -8% | -6%
COc1cc(N(C)C)ccc1C=c1c2ccccc2n2c1cc(-c1ccccc1)[n+]2C | ? | 20µM* | / | 22µM* | 7.9µM* | ?
CN(C)CCCN(C(=O)c1ccc([N+](=O)[O-])s1)c1nc2cc3c(cc2s1)OCCO3 | -1% | 5% | ? | -11% | -23% | -2%
O=C(Nc1ccccc1)c1nc[nH]c1C(=O)NCCN(CCNC(=O)c1[nH]cnc1C(=O)Nc1ccccc1)CCNC(=O)c1[nH]cnc1C(=O)Nc1ccccc1 | 79µM* | -11% | / | -9% | 6% | -32%
CCN1C(=O)c2cccc3c(S(=O)(=O)NCc4ccco4)ccc1c23 | 32µM* | -16% | 1% | -12% | 4% | -15%
O=C(C[n+]1c(Cl)ccc2ccccc21)c1ccc2ccccc2c1 | 10% | / | / | / | 7% | -15%
Cc1ccc(N(CC(=O)N2CC(=O)Nc3ccccc32)S(=O)(=O)c2ccc3c(c2)OCCO3)cc1 | 79µM* | -4%[11.6 µM] | -1% | -9% | -4% | -11%
COc1ccc(-c2nc(SCC(=O)Nc3ccc4c(c3)OCCO4)c(-c3ccc(F)cc3)[nH]2)cc1 | ? | / | 40µM* | -17% | -16% | -26%
O=C(Cc1cc(=O)[nH][nH]1)N/N=C/C=C/c1ccccc1 | ? | ? | -14% | 14µM* | ? | -31%
CC(=O)n1cc(N(C(=O)CCl)c2ccc(C)cc2)c2ccccc21 | 6% | -2% | 2% | 32µM* | 7% | 4%
O=C(CN1C(=O)C2CCCCN2c2ccc(C(=O)N3CCCC3)cc21)NCc1cccc(Cl)c1 (configuration not stated) | 24% | / | -2% | ? | 3% | -10%[60.1 µM]
CCC(C(=O)NCCc1ccc(OC)c(OC)c1)n1nc(C)c2sc3ccccc3c2c1=O (configuration not stated) | ? | / | ? | -11% | -5% | -15%
CC(C)CCNC(=O)c1c[nH]c2ccc(S(=O)(=O)N3CCC4(CC3)OCCO4)cc2c1=O | 7% | -14% | 35µM* | -1% | -8% | -3%
COCCn1c(SC(C)C(=O)NCC2CCCO2)nc2scc(-c3ccc(F)cc3)c2c1=O (configuration not stated) | 23% | -2% | / | -9% | -3% | 0%
C#CCOCCOCCOCCNc1nc(N2CCN(C(=O)Cn3cc(CCCCN)nn3)CC2)nc(N2CCN(C(=O)Cn3cc(CCCCN)nn3)CC2)n1 | ? | -6%[57.1 µM] | 40µM* | 2% | -8% | ?
NC(=O)c1ccc(N=C2C(=O)Nc3ccc([N+](=O)[O-])cc32)cc1 | ? | 4% | ? | 20µM* | ? | -9%
CCOC(=O)c1[nH]c2ccccc2c1NC(C)=O | -2% | 0% | 80% | -15% | -13% | -5%

Screens deposited in PubChem BioAssay by National Center for Advancing Translational Sciences (NCATS).
